# PubChem BioAssay (NCATS)
# “And” between values parts separate entries of the source, which are not always exact repeats. Equal values may be shown once. Inconclusive results are not listed. The source made the active and inactive calls. Unless noted, no rule for the calls is given here.
# Legend:
# [1] = qHTS Assay for Identifying Gametocytocidal Compounds (AID 743244; active = well fitted curve in the direction sought with a large enough effect; an effect the other way counts as inactive or inconclusive; also: potency is read from the fitted curve at half-maximal effect;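 as to max response: % is scaled to controls: 0 for no effect and ±100 for the full control effect; actives lower the fluorescent signal which means gametocytes are killed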); conditions: P. falciparum 3D7 stage III-V gametocytes, alamarBlue, 72 h; max response: stronger effect = lower value
# How it was run: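 In this qHTS viability screen, late-stage 3D7 gametocytes are incubated with compound for 72 h, then with alamarBlue for 24 h; reduced resorufin fluorescence marks killing.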
# [2] = qHTS profiling for inhibitors of Plasmodium falciparum (3D7) proliferation (AID 743322);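 also: infected erythrocytes exposed to compound for 72 h before lysis; 100% = DMSO vehicle wells and 0% = 0.29 µM artemisinin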; conditions: P. falciparum 3D7 proliferation; at 28.7 µM (top of the series) unless noted
# How it was run: (§1)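 Parasite DNA was quantified by SYBR Green I fluorescence (ex 485, em 535 nm) after overnight lysis in saponin/Triton buffer at room temperature. Cultures at 0.3% parasitemia and 2.5% hematocrit were first exposed to compound for 72 h at 37 C; signals were normalised to artemisinin (0.29 uM) and vehicle wells.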
# [3] = qHTS profiling for inhibitors of Plasmodium falciparum (DD2) proliferation (AID 743323); conditions: lower = more inhibition; at 28.7 µM (top of the series) unless noted
# How it was run: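 P. falciparum Dd2-infected erythrocytes (0.3% parasitemia, 2.5% hematocrit) exposed 72 h at 37 C, 5% CO2. Lysis with SYBR Green, overnight at room temperature, fluorescence 485/535 nm; normalized to 0.29 uM artemisinin and DMSO.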
# [4] = qHTS profiling for inhibitors of Plasmodium falciparum (HB3) proliferation (AID 743324; active = well fitted curve in the direction sought with a large enough effect; an effect the other way counts as inactive or inconclusive;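 also: 100% = DMSO vehicle wells and 0% = artemisinin-treated control wells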); conditions: Plasmodium falciparum HB3 blood-stage proliferation; at 28.7 µM (top of the series) unless noted
# How it was run: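 SYBR Green fluorescence (485 ex/535 em) of lysed cultures, incubated overnight at room temperature in the dark, quantifies parasite DNA. Infected erythrocytes at 0.3% parasitemia and 2.5% hematocrit were exposed 72 h; values normalized to DMSO and 0.29 uM artemisinin controls.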
# [5] = Cell Proliferation Assay Versus the ED40515 IL2 Independent ATL cell lines (AID 1053194; calls by dose curve); conditions: ED40515 IL2-independent ATL cells
# How it was run: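 CellTiter-Glo luminescence, read after 15 min at RT, gave viability of IL-2-free ED40515 cells (1000/well, RPMI plus 5% FBS) following 48 h drug exposure at 37C. Control wells held DMSO or 9.2 uM bortezomib.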
# [6] = qHTS profiling of the MIPE4 collection as inhibitors of Plasmodium falciparum (3D7) proliferation (AID 743344);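 also: scaled between DMSO vehicle wells and 0.29 µM artemisinin as full inhibition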; conditions: P. falciparum 3D7 in erythrocytes, SYBR Green DNA fluorescence, 72 h; at 28.5 µM (top of the series) unless noted
# How it was run: as §1
# [7] = qHTS profiling of the MIPE4 collection as inhibitors of Plasmodium falciparum (DD2) proliferation (Rep 2) (AID 743346); conditions: P. falciparum Dd2 in erythrocytes, SYBR Green DNA, 72 h; at 28.5 µM (top of the series) unless noted
# How it was run: as §1
# [8] = qHTS profiling of the MIPE4 collection as inhibitors of Plasmodium falciparum (HB3) proliferation (AID 743347);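 also: plate controls were DMSO vehicle wells for no effect and artemisinin wells for full effect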; conditions: P. falciparum HB3 in erythrocytes, SYBR Green DNA, 72 h; at 28.5 µM (top of the series) unless noted
# How it was run: as §1
# [9] = Cell Proliferation Assay Versus the ED40515 IL2 Dependent ATL cell lines (AID 1053195; calls by dose curve); conditions: ED40515 IL2-dependent ATL cells
# How it was run: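 CellTiter-Glo luminescence (15 min, RT) measured viability after 48 hours at 37C; cells were ED40515 +IL2, 1000/well, in phenol red-free RPMI with 5% FBS. Controls: DMSO and 9.2 uM bortezomib.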
# [10] = qHTS profiling of the MIPE4 collection as inhibitors of Plasmodium falciparum (DD2) proliferation (AID 743345); conditions: P. falciparum Dd2 in erythrocytes, SYBR Green DNA, 72 h; at 28.5 µM (top of the series) unless noted
# How it was run: as §1
# [11] = qHTS for Activators of Parkin Expression: LOPAC Validation Assay (NLuc Reporter) (AID 720572; active = well fitted curve in the direction sought with a large enough effect; an effect the other way counts as inactive or inconclusive;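 also: 0% = DMSO and 100% = positive control compound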)
# How it was run: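 Cells harboring the Parkin-promoter coincidence reporter were treated for 24 h at seven concentrations. NLuc output was measured sequentially after the FLuc channel and scaled between DMSO and positive control values.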
# [12] = target: T1, Hexokinase-4 (Homo sapiens) + Glucokinase regulatory protein (Homo sapiens) (UniProt P35557+Q14397); test: qHTS assay for inhibitors of recombinant human GCK-GKRP interaction: Diaphorase-coupled assay (AID 743205; active = well fitted curve in the direction sought with a large enough effect; an effect the other way counts as inactive or inconclusive)
# T1 sequence (P35557 whole entry, looked up): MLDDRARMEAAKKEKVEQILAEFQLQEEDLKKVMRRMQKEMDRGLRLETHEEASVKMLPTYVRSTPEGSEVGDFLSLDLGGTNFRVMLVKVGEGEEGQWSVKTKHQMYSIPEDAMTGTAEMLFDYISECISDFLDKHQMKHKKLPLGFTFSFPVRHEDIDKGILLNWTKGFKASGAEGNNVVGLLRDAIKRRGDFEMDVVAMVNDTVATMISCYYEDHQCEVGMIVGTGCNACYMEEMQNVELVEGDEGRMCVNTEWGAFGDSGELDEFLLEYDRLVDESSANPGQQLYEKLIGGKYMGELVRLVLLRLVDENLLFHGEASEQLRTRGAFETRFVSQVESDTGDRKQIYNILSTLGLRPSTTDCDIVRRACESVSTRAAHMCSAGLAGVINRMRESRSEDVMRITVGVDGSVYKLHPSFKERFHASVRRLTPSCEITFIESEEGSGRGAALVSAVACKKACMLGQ
# T1 sequence (Q14397 whole entry, looked up): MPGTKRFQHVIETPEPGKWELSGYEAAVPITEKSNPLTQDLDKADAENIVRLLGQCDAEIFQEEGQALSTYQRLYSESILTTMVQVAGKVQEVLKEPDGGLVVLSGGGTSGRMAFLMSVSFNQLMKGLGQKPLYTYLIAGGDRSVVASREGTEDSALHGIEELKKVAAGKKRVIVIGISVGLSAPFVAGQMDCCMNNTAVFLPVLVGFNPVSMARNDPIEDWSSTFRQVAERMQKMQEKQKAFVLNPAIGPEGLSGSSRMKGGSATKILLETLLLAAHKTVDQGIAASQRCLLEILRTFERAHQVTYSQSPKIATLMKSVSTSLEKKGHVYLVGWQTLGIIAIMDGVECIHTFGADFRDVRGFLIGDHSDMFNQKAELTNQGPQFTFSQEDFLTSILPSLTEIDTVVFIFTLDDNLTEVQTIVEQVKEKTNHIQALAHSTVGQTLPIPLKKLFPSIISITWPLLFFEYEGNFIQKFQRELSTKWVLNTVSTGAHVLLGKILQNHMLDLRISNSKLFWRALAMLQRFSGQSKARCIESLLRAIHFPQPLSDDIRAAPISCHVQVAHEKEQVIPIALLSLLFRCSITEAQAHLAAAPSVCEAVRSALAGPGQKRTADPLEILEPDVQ
# How it was run: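 A kinetic fluorescence read (Ex 525/Em 590 nm, every minute for 30 minutes) tracked resorufin from a G6PDH-diaphorase coupled GCK reaction. It contained 10 nM GST-GCK, 10 nM FLAG-GKRP, 5 mM glucose, 0.4 mM ATP in Hepes pH 7.6. Normalized to with/without-enzyme DMSO controls.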
# [13] = target: T1, Hexokinase-4 (Homo sapiens) + Glucokinase regulatory protein (Homo sapiens); test: qHTS assay for inhibitors of recombinant human GCK-GKRP interaction: ADP-Glo assay (AID 743206; active = well fitted curve in the direction sought with a large enough effect; an effect the other way counts as inactive or inconclusive;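 also: plate controls were DMSO plus enzyme for no effect and no enzyme for full effect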)
# How it was run: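 Pin-transferred compounds meet a 15 nM GST-GCK/15 nM FLAG-GKRP/2 uM S6P mix (dispense concentrations). ATP is then added to 0.4 mM final with 5 mM glucose, and the reaction runs 60 min at room temperature. ADP is quantified luminescently.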
# [14] = target: T1, Hexokinase-4 (Homo sapiens) + Glucokinase regulatory protein (Homo sapiens); test: qHTS assay for inhibitors of recombinant human GCK-GKRP interaction: HTRF assay (AID 743207; active = well fitted curve in the direction sought with a large enough effect; an effect the other way counts as inactive or inconclusive;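 also: 0% = DMSO with GCK present and -100% = DMSO wells lacking GCK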)
# How it was run: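 After 60 min equilibration at room temperature with anti-FLAG XL665 and anti-GST antibodies, FRET ratio (665/615 nm, excitation 320 nm) was read. Proteins: GST-GCK and FLAG-GKRP, each 5 nM, plus 2 uM S6P, pH 7.1 buffer; GCK-free wells define minimum signal.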
# [15] = qHTS for Activators of Parkin Expression: LOPAC Validation Assay (FLuc Reporter) (AID 720573; active = well fitted curve in the direction sought with a large enough effect; an effect the other way counts as inactive or inconclusive;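 also: 0% = DMSO and 100% = positive control compounds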)
# How it was run: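 FLuc signal from Parkin-promoter coincidence reporter neuronal cells, normalized to DMSO and positive control (100%). Cells (1,500/well) pre-incubated 24 h, then exposed to LOPAC compounds in 7-point dose response for 24 h at 37 C, 5% CO2.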
# [16] = qHTS assay for small molecule agonists of the antioxidant response element (ARE) signaling pathway measured by Nrf2-dependant transcriptional activity (AID 720636; active = well fitted curve in the direction sought with a large enough effect in the repeat runs; an effect the other way counts as inactive or inconclusive;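 also: HepG2 cells with an ARE-driven luciferase reporter; % of control where 0% means no effect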)
# How it was run: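 First, ARE-luc HepG2 cells attached for 6 hr at 37 C in 1% dialyzed FBS medium. Next, compound or DMSO was added and incubated 16 hr. Finally, ONE-Glo reagent was added and luminescence measured after 30 min.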
# [17] = qHTS assay for small molecule antagonists of the retinoid-related orphan receptor gamma (ROR-gamma) signaling pathway - cell viability counter screen (AID 720652; active = well fitted curve in the direction sought with a large enough effect in the repeat runs; an effect the other way counts as inactive or inconclusive;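 also: CHO reporter cells with doxycycline-induced ROR-gamma expression; compound exposure lasted 16 hr before ATP read; % is scaled to controls: 0 for no effect and ±100 for the full control effect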)
# How it was run: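 Steps: seed CHO cells bearing TET-inducible ROR and ROR response element-luciferase; rest 5 hr at 37 C; add compound, then doxycycline; incubate 16 hr; add CellTiter-Glo and read luminescence as ATP-based viability.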
# [18] = qHTS assay for small molecule agonists of the antioxidant response element (ARE) signaling pathway measured by Nrf2-dependant transcriptional activity - cell viability counter screen (AID 720653; active = well fitted curve in the direction sought with a large enough effect in the repeat runs; an effect the other way counts as inactive or inconclusive; also: % is scaled to controls: 0 for no effect and ±100 for the full control effect); conditions: ARE-bla HepG2 viability, CellTiter-Glo ATP luminescence, 16 h; stronger effect = lower value
# How it was run: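 ARE-bla HepG2 cells (2,000/well) rested 5 hrs at 37C/5% CO2, then exposed to compounds in DMSO for 16 hrs. Viability was read in the same wells as intracellular ATP by luminescence, 30 min at room temperature after reagent addition.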
# [19] = qHTS assay for cell viability of HEK293 cells (AID 743288; active = well fitted curve in the direction sought with a large enough effect; an effect the other way counts as inactive or inconclusive; also: % is scaled to controls: 0 for no effect and ±100 for the full control effect; nearly all actives have a fitted effect of over 50% in size); conditions: ATP luminescence (CellTiter-Glo), 18 h; max response: stronger effect = lower value
# How it was run: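 Readout is luciferase-coupled ATP content (CellTiter-Glo luminescence, 30 min room temperature) as a measure of metabolically competent cells. Parental HEK293 cells were plated 5 h or more before compound addition, then treated 18 h at 37 C.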
# [20] = qHTS assay for cell viability of the p53RE-bla HCT-116 cell line (AID 743292; active = well fitted curve in the direction sought with a large enough effect; an effect the other way counts as inactive or inconclusive; also: % is scaled to controls: 0 for no effect and ±100 for the full control effect; nearly all actives have a fitted effect of over 55% in size)
# How it was run: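 Quantitative high-throughput format: compounds in DMSO were pinned onto p53RE-bla HCT-116 cells (4,000/well) and incubated 16 h at 37 C. Total intracellular ATP, read by CellTiter-Glo luminescence, reflects viable cell number.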
structure (smiles),measurement,setting,value
C/C(=C\C(=O)Nc1ccccc1C(=O)O)c1ccc2ccccc2c1,max response,[1],90.9% (inactive)
same,remaining parasite growth % (stronger effect = lower value),[2],32.7%
same,"activity, percent of control",[3],101%
same,"remaining proliferation (% of control), lower = more inhibition",[4],114%
same,Potency,[5],8.33 µM (active)
CCC(C)n1ncn(-c2ccc(N3CCN(c4ccc(OC[C@H]5CO[C@](Cn6cncn6)(c6ccc(Cl)cc6Cl)O5)cc4)CC3)cc2)c1=O (some centres undefined),max response,[1],3.11% (inactive)
same,remaining parasite growth % (stronger effect = lower value),[2],3.74%
same,"activity, percent of control",[3],7.7%
same,"remaining proliferation (% of control), lower = more inhibition",[4],2.67%
same,"parasite growth, % of DMSO control",[6],5.41%
same,"parasite growth, % of control (lower = inhibition)",[7],37.4%
same,"growth, % of control",[8],4.47%
same,Potency,[5],10.5 µM (active)
same,Potency,[9],1.32 µM (active)
COc1ccccc1[C@H](c1cccc2ccccc12)[C@@](C)(C#N)C(=O)N1CCC(c2cccc(C(F)(F)F)c2)CC1,max response,[1],-0.358% (inactive)
same,"activity, percent of control",[3],1.44%
same,"remaining proliferation (% of control), lower = more inhibition",[4],0.956%
same,"parasite growth, % of DMSO control",[6],5.47%
same,"parasite growth remaining, % of DMSO control (lower = more inhibition)",[10],8.96%
same,"parasite growth, % of control (lower = inhibition)",[7],9.97%
same,"growth, % of control",[8],6.38%
same,Potency,[5],7.43 µM (active)
O=C(Nc1nc2ccccc2n1CCN1CCOCC1)c1cccc([N+](=O)[O-])c1,Potency,[11],inactive
same,outcome,[12],inactive
same,outcome,[13],inactive
same,outcome,[14],inactive
same,"parasite growth, % of control (lower = inhibition)",[7],17.9%
same,Potency,[5],18.7 µM (active)
CCOc1ccn(-c2ccc(F)cc2)c(=O)c1C(=O)Nc1ccc(Oc2ccnc(N)c2Cl)c(F)c1,max response,[1],18.8% (inactive)
same,remaining parasite growth % (stronger effect = lower value),[2],83.7%
same,"activity, percent of control",[3],56.6%
same,"remaining proliferation (% of control), lower = more inhibition",[4],36.7%
same,"parasite growth, % of DMSO control",[6],41.2%
same,"parasite growth remaining, % of DMSO control (lower = more inhibition)",[10],80.4%
same,"parasite growth, % of control (lower = inhibition)",[7],36%
same,"growth, % of control",[8],73%
same,Potency,[5],23.5 µM (active)
Clc1ccc(Nc2nnc(Cc3ccncc3)c3ccccc23)cc1,max response,[1],-0.822% (inactive) and -17.1% (inactive)
same,remaining parasite growth % (stronger effect = lower value),[2],-0.114%
same,"activity, percent of control",[3],2.71%
same,"remaining proliferation (% of control), lower = more inhibition",[4],0.459%
same,"parasite growth, % of DMSO control",[6],34.2%
same,"parasite growth remaining, % of DMSO control (lower = more inhibition)",[10],84.7%
same,"parasite growth, % of control (lower = inhibition)",[7],63.4%
same,"growth, % of control",[8],53.1%
same,Potency,[5],33.2 µM (active)
CCc1ccc(CCOc2ccc(CC3SC(=O)NC3=O)cc2)nc1 (centres undefined),max response,[1],40% (inactive) and -8.95% (inactive)
same,remaining parasite growth % (stronger effect = lower value),[2],92%
same,"activity, percent of control",[3],103%
same,"remaining proliferation (% of control), lower = more inhibition",[4],66.4%
same,"parasite growth, % of DMSO control",[6],89.3%
same,"parasite growth remaining, % of DMSO control (lower = more inhibition)",[10],90.1%
same,"parasite growth, % of control (lower = inhibition)",[7],79.4%
same,"growth, % of control",[8],63.3%
same,Potency,[5],23.5 µM (active)
N#CC[C@H](C1CCCC1)n1cc(-c2ncnc3[nH]ccc23)cn1,max response,[1],2.34% (inactive)
same,"activity, percent of control",[3],48.8%
same,"remaining proliferation (% of control), lower = more inhibition",[4],18.5%
same,"parasite growth, % of DMSO control",[6],21.5%
same,"parasite growth remaining, % of DMSO control (lower = more inhibition)",[10],64.4%
same,"parasite growth, % of control (lower = inhibition)",[7],55.7%
same,"growth, % of control",[8],40.5%
same,Potency,[5],20.9 µM (active)
CCc1cc(Nc2nccc(-c3c(-c4ccc(OC)c(C(=O)Nc5c(F)cccc5F)c4)nc4ccccn34)n2)c(OC)cc1N1CCC(N2CCN(S(C)(=O)=O)CC2)CC1,Potency,[1],3.72 µM (active)
same,remaining parasite growth % (stronger effect = lower value),[2],-0.479%
same,"activity, percent of control",[3],0.369%
same,"remaining proliferation (% of control), lower = more inhibition",[4],-0.677%
same,"parasite growth remaining, % of DMSO control (lower = more inhibition)",[10],6.42%
same,"parasite growth, % of control (lower = inhibition)",[7],14.9%
same,"growth, % of control",[8],4.27%
same,Potency,[9],1.66 µM (active)
NC(=O)c1cnccn1,Potency,[11],inactive
same,outcome,[15],inactive
same,outcome,[16],inactive
same,outcome,[17],inactive
same,max response,[18],6.82% (inactive) and 7.56% (inactive)
same,outcome,[12],inactive
same,outcome,[13],inactive
same,outcome,[14],inactive
same,max response,[1],-3.29% (inactive) and 14.5% (inactive)
same,max response,[19],4.61% (inactive) and 0.671% (inactive)
same,Potency,[20],inactive
same,"parasite growth, % of control (lower = inhibition)",[7],45.3%
same,"growth, % of control",[8],105%
